Laboratory results as given in PubChem BioAssay AID1159580 (chemical genetic matrix, 2015).
The whole screen tested about 5,500 compounds, of which about 2,000 (36%) were called active. Roughly 18% stayed inconclusive and do not appear here. No stated cut-off is given here; in the data, active means normalized growth mostly below about 0.91 (no sharp cut-off); inconclusive means no clear call, values can overlap the other calls; inactive means mostly above about 0.92. This is one part of the list.

Assay: chemical genetic growth profiling, strain panel (AID 1159580);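 further: tested at 20 µM; growth read once vehicle control cultures reached saturation at 30 °C; 1 = growth at the plate median or of vehicle wells; lower values mean less growth of the strain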
Conditions: S. cerevisiae deletion strains, growth OD

Measured: normalized growth

Cc1nc([N+](=O)[O-])cn1CC(=O)c1ccc(Cl)cc1
inactive: locus YAR019C, strain CDC15, hits give low values 0.973 | locus YBL105C, strain PKC1, hits give low values 0.97 | locus YBR135W, strain CKS1, hits give low values 0.982 | locus YBR136W, strain MEC1, hits give low values 0.973 | locus YBR160W, strain CDC28, hits give low values 0.984 | locus YDL017W, strain CDC7, hits give low values 0.981 | locus YDL028C, strain MPS1, hits give low values 0.969 | locus YDL101C, strain DUN1, hits give low values 0.978 | locus YDL108W, strain KIN28, hits give low values 0.963 | locus YDL132W, strain cdc53, hits give low values 0.976 | locus YDL214C, strain PRR2, hits give low values 0.927 | locus YDR052C, strain DBF4, hits give low values 0.964 | locus YDR054C, strain cdc34, hits give low values 0.973 | locus YDR226W, strain ADK1, hits give low values 0.972 | locus YDR477W, strain SNF1, hits give low values 0.938 | locus YER123W, strain YCK3, hits give low values 0.782 | locus YER133W, strain GLC7, hits give low values 0.94 | locus YFL009W, strain cdc4, hits give low values 0.982 | locus YFL029C, strain CAK1, hits give low values 0.971 | locus YFR003C, strain YPI1, hits give low values 0.979 | locus YFR019W, strain FAB1, hits give low values 0.901 | locus YFR028C, strain CDC14, hits give low values 0.98 | locus YGR040W, strain KSS1, hits give low values 0.94 | locus YGR052W, strain FMP48, hits give low values 1.03 | locus YHR079C, strain IRE1, hits give low values 1.05 | locus YHR082C, strain KSP1, hits give low values 1.04 | locus YHR205W, strain SCH9, hits give low values 0.964 | locus YIL147C, strain SLN1, hits give low values 0.96 | locus YJL095W, strain BCK1, hits give low values 1.02 | locus YJL128C, strain PBS2, hits give low values 0.906 | locus YJL157C, strain FAR1, hits give low values 0.922 | locus YJR016C, strain ILV3, hits give low values 0.97 | locus YJR066W, strain TOR1 (second series), hits give low values 0.898 | locus YJR066W, strain TOR1, hits give low values 1.04 | locus YKL048C, strain ELM1, hits give low values 0.966 | locus YKL067W, strain YNK1, hits give low values 0.947 | locus YKL101W, strain HSL1, hits give low values 0.954 | locus YKL193C, strain SDS22, hits give low values 0.969 | locus YKL203C, strain TOR2, hits give low values 1.02 | locus YLR133W, strain CKI1, hits give low values 0.962 | locus YLR403W, strain SFP1, hits give low values 0.941 | locus YML070W, strain DAK1, hits give low values 0.904 | locus YMR001C, strain CDC5, hits give low values 0.976 | locus YMR205C, strain PFK2 (second series), hits give low values 0.966 | locus YMR277W, strain FCP1, hits give low values 0.964 | locus YNL006W, strain LST8, hits give low values 0.983 | locus YNL020C, strain ARK1, hits give low values 0.959 | locus YNL161W, strain CBK1, hits give low values 0.971 | locus YNL183C, strain NPR1, hits give low values 1 | locus YNL207W, strain RIO2, hits give low values 0.965 | locus YNL222W, strain SSU72, hits give low values 0.977 | locus YNL307C, strain MCK1 (second series), hits give low values 0.967 | locus YOL078W, strain AVO1, hits give low values 0.969 | locus YOL136C, strain PFK27, hits give low values 0.927 | locus YOR061W, strain CKA2, hits give low values 0.94 | locus YOR119C, strain RIO1, hits give low values 0.985 | locus YOR231W, strain MKK1, hits give low values 1 | locus YOR329C, strain SCD5, hits give low values 0.977 | locus YPL031C, strain PHO85, hits give low values 0.949 | locus YPL153C, strain RAD53, hits give low values 0.916 | locus YPL204W, strain HRR25, hits give low values 0.921 | locus YPL209C, strain IPL1, hits give low values 0.984 | locus YPL256C, strain CLN2, hits give low values 1.01 | locus YPR025C, strain CCL1, hits give low values 0.985 | locus YPR106W, strain ISR1, hits give low values 0.982 | locus YPR111W, strain DBF20, hits give low values 0.989 | strain NNK1, hits give low values 0.979 | strain TSCII, hits give low values 0.969
active: locus YGR092W, strain DBF2, hits give low values 0.416 | locus YHR030C, strain SLT2, hits give low values 0.189 | locus YLR113W, strain HOG1, hits give low values 0.539
